Source: PubChem (NMMLSC)
The list is not random: actives were taken first. Their share in the collection is about 1.8%.
Myeloid diff MLP: compounds promoting myeloid differentiation. calls only at 10 µM. 360,000 compounds, 1% hits. ER-HoxA9 myeloid progenitors, lysozyme-GFP differentiation, flow cytometry. AID 624256;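 active = normalized GFP-positive differentiation at or above the plate's own cutoff, the solvent-only control mean plus 3 SD; inconclusive = no clear call, values can overlap the other calls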;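 note: cells exposed to compound for four days before flow analysis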
AGP1 TOR yeast: yeast TOR pathway AGP1-GFP modulation; S. cerevisiae AGP1-GFP multiplex flow cytometry, 3 h; GFP as percent of DMSO wells; GFP response vs DMSO, % at 10 µM; 320,000 compounds, 0.02% hits;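 active = GFP response relative to DMSO above a set limit, near screen average plus 3 SD, cut at about 150% in these data; inconclusive = fewer than 70 cells counted for the yeast strain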;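 note: median GFP channel fluorescence of the gated AGP1 strain per well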
LAP4 TOR yeast: yeast TOR pathway LAP4-GFP modulation; GFP response vs DMSO, % at 10 µM; S. cerevisiae LAP4-GFP multiplex, flow cytometry GFP, 3 h; median GFP as percent of DMSO wells; 320,000 compounds, 0.34% hits;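 active = GFP response vs DMSO above a set limit, about the screen mean plus 3 SD, cut at about 150% in these data; inconclusive = under 70 cell events counted for the yeast strain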
MEP2-GFP yeast: yeast TOR pathway MEP2-GFP modulation | AID 2016 | 330,000 compounds, 0.51% hits | GFP response vs DMSO, % at 10 µM | S. cerevisiae MEP2-GFP strain, flow cytometry GFP, 3 h; 100% = DMSO control level;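 active = GFP response versus DMSO above a set limit, roughly screen mean plus 3 SD, cut at about 180% in these data; inconclusive = fewer than 70 cells counted for a yeast strain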;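 note: median GFP fluorescence of the barcode-gated MEP2-GFP cells per well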
CIT2 TOR yeast: yeast TOR pathway CIT2-GFP modulation; S. cerevisiae CIT2-GFP strain, flow cytometry, 3 h; 100 means same as DMSO wells; GFP response vs DMSO, % at 10 µM; 320,000 compounds, 0.065% hits;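 active = GFP response relative to DMSO above a set limit, near the screen mean plus 3 SD, cut at about 150% in these data; inconclusive = Fewer than 70 cells measured for a yeast strain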;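 note: ratio of well median GFP fluorescence to mean of DMSO wells on the plate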
RPL19A TOR yeast: alters RPL19A-GFP fluorescence in TOR pathway yeast screen; S. cerevisiae RPL19A-GFP strain, flow cytometry, 3 h; stronger effect = lower value; percent response vs DMSO, % at 10 µM; 330,000 compounds, 0.3% hits;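 active = percent response vs DMSO below 50%; inconclusive = fewer than 70 events counted for the yeast strain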;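 note: median channel GFP fluorescence of the barcoded RPL19A-GFP strain; lower means less RPL19A-GFP as with rapamycin TOR inhibition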
Of the large screens only hits and unclear results are named; the others gave an inactive call; ! = not active in a repeat; [ ] = remark or other dose.

CCCCC(=O)Nc1nnc(SCC(=O)N2CCN(c3ccccc3OC)CC2)s1	AGP1 TOR yeast inconclusive, MEP2-GFP yeast 219[may fluoresce violet], CIT2 TOR yeast inconclusive, RPL19A TOR yeast 23[may fluoresce violet]
CC(=O)n1cc([C@@H]2C=C(C(=O)N3CCN(Cc4ccccc4)CC3)O[C@H](OCc3ccc(CO)cc3)C2)c2ccccc21	none
O=C(NCCCN1CCOCC1)C(=O)NCC1OCCN1S(=O)(=O)c1ccc(Br)cc1 (configuration not stated)	none (no result: Myeloid diff MLP)
O=C1c2ccccc2C(=O)N1N(c1ccccc1)c1ccccc1	none (no result: AGP1 TOR yeast, LAP4 TOR yeast, MEP2-GFP yeast, CIT2 TOR yeast, RPL19A TOR yeast)
N#Cc1c(-c2ccncc2)c2c([nH]c1=O)-c1ccccc1OC2	AGP1 TOR yeast inconclusive, MEP2-GFP yeast 224.4[may fluoresce violet], CIT2 TOR yeast inconclusive, RPL19A TOR yeast 27.2[may fluoresce violet] (no result: Myeloid diff MLP)
O=[N+]([O-])c1ccc(N/N=C/c2sc(N3CCOCC3)nc2-c2ccccc2)c(S(=O)(=O)Nc2ccc(Cl)cc2)c1	Myeloid diff MLP active (no result: AGP1 TOR yeast, LAP4 TOR yeast, MEP2-GFP yeast, CIT2 TOR yeast, RPL19A TOR yeast)
CC1(c2ccc([N+](=O)[O-])cc2)NC(=O)N(CC(=O)Nc2ccc(N3CCCCC3)cc2)C1=O (configuration not stated)	Myeloid diff MLP active
CCOc1cc(N2CCOCC2)c(OCC)cc1NC(=O)c1ccco1	none
Cc1cc(/C=N/n2cnnc2)c(C)n1-c1ccc(OCc2ccc(F)cc2)cc1	Myeloid diff MLP active
COc1ccccc1CN1C(=O)CN(C2CCCC2)C(=O)C1c1ccc(F)cc1 (configuration not stated)	Myeloid diff MLP active
CCc1ccc(C2=NN(c3ccc(S(N)(=O)=O)cc3)C(c3ccc(F)cc3)C2)cc1 (configuration not stated)	MEP2-GFP yeast 202.4[may fluoresce violet], CIT2 TOR yeast inconclusive (no result: AGP1 TOR yeast)
CC(C)Cn1c(N)c(C(=O)COC(=O)c2ccc(Cl)cc2)c(=O)n(C)c1=O	none
COc1ccc(/C=N/NC(=O)CCC(=O)Nc2ccc(F)cc2)c(OC)c1	none
CC1CC(C)CN(C(=O)CN2C(=O)NC(C)(C)C2=O)C1 (configuration not stated)	none
CCn1c(SCC(=O)N2CCN(c3ccc(Cl)cc3)CC2)nc2ccccc2c1=O	none (no result: LAP4 TOR yeast)
O=c1c(N=Nc2ccc(O)cc2)c(-c2ccccc2)[nH]n1-c1ccc([N+](=O)[O-])cc1	Myeloid diff MLP active
O=C(O)CC1(CC(=O)Nc2ccccc2N2CCOCC2)CCCC1	none
COc1ccc(-n2nc(C(=O)NCC(=O)NC(C)C)c3ccccc3c2=O)cc1	Myeloid diff MLP active
O=S(=O)(c1ccccc1)N1CCC2(CC1)CO2	none (no result: Myeloid diff MLP)
Fc1ccc(-c2nnc(Cc3ccc(Cl)cc3)o2)cc1	LAP4 TOR yeast 190
NC(=O)C1CCN(C(=S)NCCc2ccccc2)CC1	MEP2-GFP yeast 492, CIT2 TOR yeast 195
c1ccc(C2=Nn3c(nnc3-c3ccncc3)SC2)cc1	none
CCCCCCSc1ccc(-c2nc3cnccn3c2NCCCC)cc1	Myeloid diff MLP active
Cc1cccc(NC(=O)CN2NS(=O)(=O)c3ccccc3C2=O)c1	AGP1 TOR yeast inconclusive, MEP2-GFP yeast 315[may fluoresce violet], CIT2 TOR yeast inconclusive, RPL19A TOR yeast 16[may fluoresce violet]
N=c1n(Cc2ccccc2)c2ccccc2n1CC(O)c1ccco1 (configuration not stated)	Myeloid diff MLP active
O=C(c1cc([N+](=O)[O-])ccc1Cl)N1CCN(Cc2ccccc2)CC1	none
Cc1cc(C)c(-c2nc3ccccc3s2)[nH]1	Myeloid diff MLP active
O=P(Cc1ccccc1O)(c1ccccc1)c1ccccc1	AGP1 TOR yeast inconclusive, MEP2-GFP yeast 207.8[may fluoresce violet], CIT2 TOR yeast inconclusive
O=C(O)/C=C/c1ccc([N+](=O)[O-])o1	none (no result: CIT2 TOR yeast)
O=C(Nc1cccc(S(=O)(=O)N2CCOCC2)c1)c1ccccc1[N+](=O)[O-]	none
CCC(=O)OCC(=O)Nc1ccc(OC)cc1[N+](=O)[O-]	none
CCOC(=O)C1CCCN(C(=O)c2cc(Cl)ccc2Cl)C1 (configuration not stated)	none
S=C(Sc1ccc(Cl)cc1)Sc1ccc(Cl)cc1	LAP4 TOR yeast 150.1 (no result: Myeloid diff MLP)
Cc1ccc(C2(C)NC(=O)N(CC(=O)Nc3ccc(Cl)c(S(=O)(=O)N4CCCCC4)c3)C2=O)cc1 (configuration not stated)	none
Cc1ccc(C2=N/C(=C\N3CCCCC3)C(=O)O2)cc1	AGP1 TOR yeast inconclusive, MEP2-GFP yeast 184[may fluoresce violet], CIT2 TOR yeast inconclusive
Cc1cccn2c(=O)c3cc(C(=O)NCC4CCCO4)c(=N)n(CCN4CCOCC4)c3nc12 (configuration not stated)	AGP1 TOR yeast inconclusive, MEP2-GFP yeast 605[may fluoresce violet], CIT2 TOR yeast inconclusive, RPL19A TOR yeast 49[may fluoresce violet]
Cc1cccc(-n2nnc(C(=O)NCc3ccco3)c2N)c1	AGP1 TOR yeast inconclusive, LAP4 TOR yeast inconclusive, MEP2-GFP yeast inconclusive, CIT2 TOR yeast inconclusive, RPL19A TOR yeast 18.1[may fluoresce violet]
Cc1cc(C)n2nc(C)c(Br)c2n1	none
Oc1cccc(-c2nc3ccccc3s2)c1	none
O=C(C1CC1)N1CCc2cc(Br)cc(S(=O)(=O)N3CCOCC3)c21	AGP1 TOR yeast inconclusive, MEP2-GFP yeast 214[may fluoresce violet], CIT2 TOR yeast inconclusive, RPL19A TOR yeast 18[may fluoresce violet]
O=C1N2CCSC2=NC1(Nc1nccs1)C(F)(F)F (configuration not stated)	none
O=S(N1CCc2ccccc21)C12CC3CC(CC(C3)C1)C2 (configuration not stated)	Myeloid diff MLP active
CCC(C(=O)NCc1ccco1)N(C(=O)CNS(=O)(=O)c1ccc(F)cc1)c1ccccc1F (configuration not stated)	none
CCOC(=O)c1c(C)[nH]c(C)c1C(=O)COc1ncnc2ccccc12	none
O=C1CCCN1CCCNS(=O)(=O)c1ccc(F)cc1F	none
O=C(Cc1ccc([N+](=O)[O-])cc1)c1ccccc1	Myeloid diff MLP active (no result: AGP1 TOR yeast, LAP4 TOR yeast, MEP2-GFP yeast, CIT2 TOR yeast, RPL19A TOR yeast)
O=C1S/C(=C\c2ccc(N3CCOCC3)o2)C(=O)N1Cc1ccc(F)cc1	none
Cc1cc(C)n2nc(CNS(=O)(=O)c3ccc([N+](=O)[O-])cc3)nc2n1	AGP1 TOR yeast inconclusive, CIT2 TOR yeast inconclusive, RPL19A TOR yeast 28.7[may fluoresce violet]
O=C1NC(c2ccccc2)=C(c2nc3ccccc3s2)C(c2ccc(O)cc2)N1 (configuration not stated)	Myeloid diff MLP active
CC(=O)OCCCN1c2ccccc2Nc2nnc(-c3ccccc3)cc21	Myeloid diff MLP active
CC(C)C[C@H]1CN=C(N(C)C)N1CCCCc1ccccc1	none
COc1ccc(NC(=O)Cn2nnc(C(=O)NCc3ccco3)c2N)cc1	AGP1 TOR yeast inconclusive, CIT2 TOR yeast inconclusive, RPL19A TOR yeast 21.9[may fluoresce violet]
CCC(C)Sc1cc(-c2nc3cc(C)ccn3c2NC2CCCCC2)ccc1OC (configuration not stated)	Myeloid diff MLP active
COc1cccc(/C=N/NC(=O)CC2C(=O)NN=C2C)c1O (configuration not stated)	AGP1 TOR yeast inconclusive, LAP4 TOR yeast inconclusive, MEP2-GFP yeast inconclusive, CIT2 TOR yeast inconclusive, RPL19A TOR yeast 11[may fluoresce violet]
CCCOc1cc(N)ccc1C(=O)OCCN(CC)CC	none
CN(C)c1ccc(/C=C/c2ccncc2)cc1	Myeloid diff MLP active (no result: AGP1 TOR yeast, LAP4 TOR yeast, MEP2-GFP yeast, CIT2 TOR yeast, RPL19A TOR yeast)
